# ChEMBL document CHEMBL1201862, “PubChem BioAssay data set” (2004)
# Molecular target: Beta Lactamase (Pseudomonas aeruginosa) (UniProt Q932Y6)
# Assay: Late stage assay provider results from the probe development efforts to identify selective inhibitors of VIM-2 metallo-beta-lactamase: VIM-2-transformed E. coli growth inhibition in the presence of imipenem (synergy).
# Assay type: functional; call rule not given here
smiles,measurement,value
O=c1[nH]c2c(s1)[C@H](c1cccnc1)[C@H]1C3CC[C@@H](C3)[C@H]1S2,MIC,> 100 µM (active)
